Test results reported in PubChem BioAssay (Tox21).
A number with no mark means an inactive call. Inconclusive results are not listed. Where a call stands in place of a potency, no number is given. The source made the active and inactive calls. Unless noted, calls come from the whole dose curve; as a rule, active = well fitted curve in the direction sought with a large enough effect in the repeat runs; inconclusive = weak or mixed curves; inactive = no such curve, though single readings can be large; an effect the other way counts as inactive or inconclusive.

Key:
[1] = qHTS assay for small molecule agonists of the p53 signaling pathway (AID 651631; calls by dose curve; note: nearly all actives have a fitted effect of over 15% in size; note: potency is the fitted concentration of half-maximal effect)
In short: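 Readout was fluorescence from the LiveBLAzer FRET substrate, applied for 2 h at room temperature after 16 h compound exposure at 37 °C. Cells were the p53RE-bla HCT-116 line, with beta-lactamase driven by p53 response elements.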

[2] = qHTS assay for small molecules that induce genotoxicity in human embryonic kidney cells expressing luciferase-tagged ATAD5 (AID 651632); note: nearly all actives have a fitted effect of over 15% in size
In short: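 DMSO vehicle served as the control. HEK293T reporter cells, 16 hr at 37C, then 30 min Amplite at room temperature; ATAD5 induction is measured as luciferase activity.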

[3] = qHTS assay for small molecule agonists of the p53 signaling pathway - cell viability (AID 651633; calls by dose curve; note: series mostly up to about 83 µM; nearly all actives have a fitted effect of over 30% in size)
In short: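 p53RE-bla cells were treated with compound for 16 hours at 37 C. Cytotoxicity was then measured as CellTiter-Glo luminescence after 30 min at room temperature.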

[4] = qHTS assay for small molecules that induce genotoxicity in human embryonic kidney cells expressing luciferase-tagged ATAD5 - cell viability (AID 651634; calls by dose curve; note: nearly all actives have a fitted effect of over 25% in size)
In short: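 Here HEK293T cells with the ATAD5 luciferase reporter are incubated with test compounds for 15.5 hr, and cytotoxicity is then gauged by measuring protease activity in live cells using fluorescence.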

[5] = qHTS assay for small molecule disruptors of the mitochondrial membrane potential - cell viability (AID 720634; calls by dose curve;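 note: human HepG2 liver cancer cells; series mostly up to about 83 µM; nearly all actives have a fitted effect of over 20% in size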)
In short: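 Viability of HepG2 cells is scored from ATP content by luminescence; cells are exposed to compound for 1 hr at 37 C and 5% CO2, then dosed with m-MPI dye before the CellTiter-Glo reagent.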

[6] = qHTS assay to test for compound auto fluorescence at 590 nm (red) in HepG2 cells (AID 720674)
In short: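 Fluorescence at 590 nm emission following 540 nm excitation was recorded from HepG2 wells one hour after compound transfer, with DMSO-only wells as vehicle and Rose Bengal sodium equivalency as the scale.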

[7] = qHTS assay to test for compound auto fluorescence at 535 nm (green) in HepG2 cells (AID 720675)
[8] = qHTS assay to test for compound auto fluorescence at 460 nm (blue) in HEK293 cells (AID 720678)
In short: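 Blue-channel (Ex/Em 405/460 nm) intensity measured in HEK293 cultures after overnight compound exposure at 37C; signal expressed relative to triamterene. Cells plated 2,000 per well in 10% dialyzed FBS medium and allowed 4-5 hr to attach.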

[9] = qHTS assay to test for compound auto fluorescence at 590 nm (red) in HEK293 cells (AID 720679)
In short: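 Red-channel autofluorescence (Ex/Em 540/590 nm; Rose Bengal sodium reference) was measured after overnight 37C, 5% CO2 exposure of attached HEK293 cells, 2,000 per well in medium with 10% dialyzed FBS.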

[10] = qHTS assay to test for compound auto fluorescence at 535 nm (green) in HEK293 cells (AID 720680)
[11] = qHTS assay to test for compound auto fluorescence at 460 nm (blue) in HEK293 cell free culture (AID 720681)
In short: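 Compounds were added to cell-free DMEM with 10% FBS and fluorescence read directly. The blue channel used 405 nm excitation and 460 nm emission, with triamterene as the reference fluorophore.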

[12] = qHTS assay to test for compound auto fluorescence at 590 nm (red) in HEK293 cell free culture (AID 720683)
In short: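 Cell-free wells of DMEM with 10% FBS received compound, and intrinsic fluorescence was read at excitation/emission 540/590 nm. Values expressed as equivalence to Rose Bengal sodium.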

[13] = qHTS assay to test for compound auto fluorescence at 590 nm (red) in HepG2 cell free culture (AID 720684)
In short: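 Auto fluorescence equivalency versus Rose Bengal sodium, red channel Ex/Em 540/590 nm; compounds in cell-free MEM/10% FBS; DMSO vehicle control.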

[14] = qHTS assay to test for compound auto fluorescence at 535 nm (green) in HepG2 cell free culture (AID 720686)
[15] = qHTS assay to test for compound auto fluorescence at 460 nm (blue) in HepG2 cells (AID 720687)
In short: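 HepG2 cells in MEM with 10% FBS, attached overnight at 37 C, were exposed to compound or DMSO for 1 hr at 37 C, 5% CO2. Blue fluorescence was read at 405/460 nm, with triamterene as reference fluorophore.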

[16] = qHTS assay to test for compound auto fluorescence at 535 nm (green) in HEK293 cell free culture (AID 720682)
In short: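 Compounds were pin-transferred into cell-free DMEM with 10% FBS, and green fluorescence was read at excitation 485 nm and emission 535 nm. Intensities were expressed as fluorescein-equivalent values.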

[17] = qHTS assay to test for compound auto fluorescence at 460 nm (blue) in HepG2 cell free culture (AID 720685)
In short: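 Cell-free plates of MEM plus 10% FBS received 23 nL compound or DMSO vehicle; blue-channel (405/460 nm) intensity scored against triamterene as reference fluorophore.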

[18] = target: Glucocorticoid receptor (Homo sapiens) (UniProt P04150); assay: qHTS assay to identify small molecule agonists of the glucocorticoid receptor (GR) signaling pathway (AID 720691; active = well fitted activation curve with a large enough effect in the signal ratio in the repeat runs, not every such curve was filed as active; the % refers to the signal ratio)
In short: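 Compounds in DMSO, alongside positive controls, were added to GR-bla HeLa reporter cells and incubated 18 h at 37 C; GRE-driven beta-lactamase was detected by fluorescence after 2 h with FRET substrate at room temperature.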

[19] = target: Glucocorticoid receptor (Homo sapiens) (UniProt P04150); assay: qHTS assay to identify small molecule antagonists of the glucocorticoid receptor (GR) signaling pathway (AID 720692; active = well fitted inhibition curve with a large enough effect in the signal ratio in the repeat runs, not every such curve was filed as active; the % refers to the signal ratio)
In short: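 In a 1536-well cell format, compounds were added 4 h after seeding GR-bla HeLa cells, together with dexamethasone at 5 nM final; reporter activity was measured by FRET-substrate fluorescence following 18 h at 37 C.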

Chain of Glucocorticoid receptor (Homo sapiens) (P04150 whole entry, looked up): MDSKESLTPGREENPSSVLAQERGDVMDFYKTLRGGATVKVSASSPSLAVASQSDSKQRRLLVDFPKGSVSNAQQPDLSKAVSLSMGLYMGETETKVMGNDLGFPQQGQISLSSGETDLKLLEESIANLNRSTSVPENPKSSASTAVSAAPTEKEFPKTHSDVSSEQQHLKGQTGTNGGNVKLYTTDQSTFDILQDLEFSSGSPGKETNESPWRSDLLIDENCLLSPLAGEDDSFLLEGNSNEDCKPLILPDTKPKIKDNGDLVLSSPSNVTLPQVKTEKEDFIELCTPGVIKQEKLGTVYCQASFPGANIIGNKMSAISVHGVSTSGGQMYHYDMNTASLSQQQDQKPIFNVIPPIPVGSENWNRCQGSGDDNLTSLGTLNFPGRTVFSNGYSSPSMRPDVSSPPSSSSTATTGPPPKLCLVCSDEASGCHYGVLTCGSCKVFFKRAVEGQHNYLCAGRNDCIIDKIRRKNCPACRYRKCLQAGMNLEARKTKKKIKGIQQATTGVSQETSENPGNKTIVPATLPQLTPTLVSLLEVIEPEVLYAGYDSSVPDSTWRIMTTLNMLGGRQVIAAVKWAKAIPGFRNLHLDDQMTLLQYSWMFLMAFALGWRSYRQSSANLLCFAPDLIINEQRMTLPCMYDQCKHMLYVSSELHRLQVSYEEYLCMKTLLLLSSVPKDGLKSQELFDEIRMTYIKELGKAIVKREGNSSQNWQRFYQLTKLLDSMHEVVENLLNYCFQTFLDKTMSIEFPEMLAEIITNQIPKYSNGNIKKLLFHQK

SMILES | Potency [1] | outcome [2] | Potency [3] | Potency [4] | Potency [5] | outcome [6] | outcome [7] | outcome [8] | outcome [9] | outcome [10] | outcome [11] | outcome [12] | outcome [13] | outcome [14] | outcome [15] | outcome [16] | outcome [17] | Potency [18] | Potency [19]
CC(C)(C)C(=O)C(Cl)Cl | inactive | inactive | inactive | inactive | inactive | inactive | inactive | inactive | inactive | inactive | inactive | inactive | inactive | inactive | inactive | – | – | – | –
COc1cccc([C@@]2(O)CCCC[C@@H]2CN(C)C)c1 | inactive | inactive | inactive | inactive | inactive | inactive | inactive | – | inactive | inactive | inactive | inactive | inactive | inactive | inactive | inactive | inactive | inactive | inactive
Cn1c(CCCC(=O)O)nc2cc(N(CCCl)CCCl)ccc21 | 26.6 µM (active) | inactive | inactive | inactive | inactive | inactive | inactive | – | inactive | inactive | inactive | inactive | inactive | inactive | inactive | inactive | inactive | inactive | –
CC(Cl)(Cl)Cl | inactive | inactive | inactive | inactive | inactive | inactive | inactive | inactive | inactive | inactive | inactive | inactive | inactive | inactive | inactive | inactive | inactive | – | –
C[N+]1(C)CCCCC1 | inactive | inactive | inactive | inactive | inactive | inactive | inactive | inactive | inactive | inactive | inactive | inactive | inactive | inactive | inactive | – | inactive | – | –
CCOC(=O)c1ncn2c1CN(C)C(=O)c1c(I)cccc1-2 | inactive | inactive | inactive | inactive | inactive | inactive | inactive | inactive | inactive | inactive | inactive | inactive | – | inactive | inactive | inactive | – | inactive | –
CCN(CCO)CCn1c(Cc2ccccc2)nc2c1c(=O)n(C)c(=O)n2C | inactive | inactive | inactive | inactive | inactive | inactive | inactive | inactive | inactive | inactive | inactive | inactive | inactive | inactive | inactive | – | inactive | inactive | –
CC(C)NCC(O)c1ccc([N+](=O)[O-])cc1 (configuration not stated) | inactive | inactive | inactive | inactive | inactive | inactive | inactive | inactive | inactive | inactive | – | inactive | inactive | inactive | inactive | inactive | inactive | inactive | inactive
O=C/C=C/c1ccco1 | inactive | inactive | inactive | inactive | inactive | inactive | inactive | inactive | inactive | inactive | inactive | inactive | inactive | inactive | inactive | – | – | inactive | inactive
CCC1(CC)C(=O)C=CNC1=O | inactive | inactive | inactive | inactive | inactive | inactive | inactive | inactive | inactive | inactive | inactive | inactive | inactive | inactive | inactive | inactive | inactive | inactive | inactive
CCCC(C)(COC(N)=O)COC(N)=O | inactive | inactive | inactive | inactive | inactive | inactive | inactive | inactive | inactive | inactive | inactive | inactive | – | inactive | inactive | inactive | – | inactive | –
c1ccc2c(c1)CCNC2 | inactive | inactive | inactive | inactive | inactive | inactive | inactive | inactive | inactive | inactive | inactive | inactive | inactive | inactive | inactive | inactive | inactive | – | –
CON(C)C(=O)Nc1ccc(Br)cc1 | inactive | inactive | inactive | inactive | inactive | inactive | inactive | inactive | inactive | inactive | inactive | inactive | inactive | inactive | inactive | – | inactive | inactive | –
CCN(CC)C1CCCCC1 | inactive | inactive | inactive | inactive | inactive | inactive | inactive | inactive | inactive | inactive | inactive | inactive | – | inactive | inactive | – | inactive | inactive | inactive
